These results are taken from the supplement of paper PMC9334596.

Values joined by “and” are separate entries in the source; they are usually repeats but may differ in a detail not shown here. Identical values can stand only once. In all, about 5,300 compounds were measured (“PER2::LUC luminescence relative to vehicle control”: median about 0.96, highest 2% from about 1.3 on). For the sample, the highest values were picked, then their nearest neighbours and some compounds at random.

The test has as its system mPer2Luc MEF. The test can be described thus: PER2::LUC luminescence relative to vehicle control (fold of vehicle); higher = higher PER2::LUC reporter signal. The following applies: 10 µM. A digest of the protocol:
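Each value gives PER2::LUC luminescence as fold of vehicle control, measured with the ONE-Glo luciferase assay system in mouse embryonic fibroblasts carrying the mPer2Luc reporter. Cells grown in DMEM with 10% FBS at 37 °C and 5% CO2 were seeded at ~3000 per well in 384-well plates. Library compounds were added at 10 μM 48 h later, and readings were taken 24 h and 30 h after treatment.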

With `CCCCC(CC)COC(=O)C=Cc1ccc(OC)cc1` (stereo not drawn), the “PER2::LUC luminescence” value by setting is: (time after treatment 24 h) 1.09; (time after treatment 30 h) 1.14.
Turning to `CC(C)Cc1ccc(C(C)C(=O)O)cc1` (racemic), the “PER2::LUC luminescence” value (time after treatment 24 h) worked out at 1.12 and the “PER2::LUC luminescence” value (time after treatment 30 h) came to 0.938.
For the compound `CCCCC(CC)COC(=O)c1ccccc1O` (stereo not drawn), the “PER2::LUC luminescence” value reads like this: (time after treatment 24 h) 1.07; (time after treatment 30 h) 1.63.
Take `CC(C)(C)OC(=O)N1CCC(OCc2nc(-c3ccncc3)no2)CC1`: the “PER2::LUC luminescence” value (time after treatment 24 h) was 0.986 and the “PER2::LUC luminescence” value (time after treatment 30 h) stood at 0.843.
`COc1ccc(-c2cc(=O)c3c(O)cc(O)cc3o2)cc1`: the “PER2::LUC luminescence” value was 1.41 (time after treatment 24 h) and 1.56 (time after treatment 30 h).
Consider `COc1ccccc1-c1coc2cc(O)ccc2c1=O`, for which the “PER2::LUC luminescence” value (time after treatment 24 h) worked out at 1.14 and the “PER2::LUC luminescence” value (time after treatment 30 h) turned out to be 1.04.
On to `Nc1nc(=O)c2c([nH]1)NCC(CNc1ccc(C(=O)N[C@@H](CCC(=O)O)C(=O)O)cc1)=N2`, for which the “PER2::LUC luminescence” value (time after treatment 24 h) stood at 1.06 and the “PER2::LUC luminescence” value (time after treatment 30 h) came to 0.985.
On to `O=C(O)CC1CCC(c2ccc(-c3ccc4nc(C(=O)NCc5ccc(OC(F)(F)F)cc5)cn4c3)cc2)CC1` (stereo not drawn), for which the “PER2::LUC luminescence” value reads like this: (time after treatment 24 h) 1; (time after treatment 30 h) 1.1.
Consider `COc1ccccc1C(=O)Nc1cc2c(cc1N1CCCCC1)n(C)c(=O)n2C`, for which the “PER2::LUC luminescence” value by setting is: (time after treatment 24 h) 0.765; (time after treatment 30 h) 0.829.
As for `O=C(O)[C@@H]1C[C@H](CP(=O)(O)O)CCN1`, the “PER2::LUC luminescence” value reads like this: (time after treatment 24 h) 1.03; (time after treatment 30 h) 0.992.
Consider `CC(C(=O)O)c1ccc(CC2CCCC2=O)cc1` (stereo not drawn), for which the “PER2::LUC luminescence” value runs as follows: (time after treatment 24 h) 0.779 and 1.02; (time after treatment 30 h) 1.36 and 1.08.
With `Nc1ncnc2c1c(-c1ccc(Oc3ccccc3)cc1)nn2[C@@H]1CCCNC1`, the “PER2::LUC luminescence” value is, setting by setting: (time after treatment 24 h) 0.544; (time after treatment 30 h) 0.62.
As to `CCOCCOc1ccccc1C(N)=O`, the “PER2::LUC luminescence” value (time after treatment 24 h) stood at 0.861 and the “PER2::LUC luminescence” value (time after treatment 30 h) turned out to be 1.09.
For `CCCCNc1ccc(C(=O)OCCOCCOCCOCCOCCOCCOCCOCCOCCOC)cc1`, the “PER2::LUC luminescence” value reads like this: (time after treatment 24 h) 1.07; (time after treatment 30 h) 0.94.
For `N[C@@H](C(=O)N[C@@H]1C(=O)N2C(C(=O)O)=C(CSc3cn[nH]n3)CS[C@H]12)c1ccc(O)cc1`, in that order: 1 and 0.912.
For the compound `N[C@H](CC(=O)O)C(=O)O`, the “PER2::LUC luminescence” value amounted to 1.09 (time after treatment 24 h) and 1.08 (time after treatment 30 h).
In the case of `CCN(CC)CCOC(=O)c1ccc(N)cc1`, the “PER2::LUC luminescence” value was 1.07 and 0.897 (time after treatment 24 h); 1.58 and 0.928 (time after treatment 30 h).
Consider `NC(N)=NCCC[C@H](NC(=O)[C@@H](N)Cc1ccc(O)cc1)C(=O)O`, for which the “PER2::LUC luminescence” value (time after treatment 24 h) was found to be 1.04 and the “PER2::LUC luminescence” value (time after treatment 30 h) was determined as 0.909.
`C=CCCCCCCCCCCCC(O)CC(O)COC(C)=O` (stereo not drawn): the “PER2::LUC luminescence” value runs as follows: (time after treatment 24 h) 0.894; (time after treatment 30 h) 0.95.
The like results for `C=C1/C(=C\C=C2/CCC[C@]3(C)[C@@H]([C@H](C)CC[C@@H](O)C(C)(C)O)CC[C@@H]23)C[C@@H](O)C[C@@H]1O` were, in that order, 0.999 and 0.835.
For the compound `O=Cc1c2[nH]c3ccccc3c2cc2[nH]c3ccccc3c12`, the “PER2::LUC luminescence” value runs as follows: (time after treatment 24 h) 1.54; (time after treatment 30 h) 1.5.
In the case of `C#CCN(Cc1cc2c(=O)n(C)c(CN3CCN(C)CC3)nc2cc1Cl)c1ccc(C(=O)NCc2cccnc2)cc1`, the “PER2::LUC luminescence” value runs as follows: (time after treatment 24 h) 0.621; (time after treatment 30 h) 0.565.
As for `COc1ccccc1N1CCN(CCN2C(=O)N=C3C(=Nc4ccccc43)C2=O)CC1`, the “PER2::LUC luminescence” value (time after treatment 24 h) stood at 0.831 and the “PER2::LUC luminescence” value (time after treatment 30 h) turned out to be 0.823.
The like results for `CCCC[C@@H](C)/C=C(C)/C=C(\C)C(=O)NC1=C[C@@](O)(/C=C/C=C/C=C/C(=O)NC2=C(O)CCC2=O)[C@@H]2O[C@@H]2C1=O` were, in that order, 0.951 and 0.934.
For the compound `CC(=O)N[C@H]1[C@H]([C@H](O)[C@H](O)CO)O[C@@](Oc2c[nH]c3ccc(Br)c(Cl)c23)(C(=O)O)C[C@@H]1O`, the “PER2::LUC luminescence” value by setting is: (time after treatment 24 h) 1; (time after treatment 30 h) 0.967.
Regarding `N[C@](CCCCB(O)O)(CCN1CCCCC1)C(=O)O`, the “PER2::LUC luminescence” value is, setting by setting: (time after treatment 24 h) 1.07; (time after treatment 30 h) 1.08.
Regarding `COCCOc1nc(N)c2[nH]c(=O)n(Cc3ccccc3)c2n1`, the “PER2::LUC luminescence” value was 1.21 (time after treatment 24 h) and 1.13 (time after treatment 30 h).
Turning to `COc1ccc2c(C)cc(=O)oc2c1`, the “PER2::LUC luminescence” value runs as follows: (time after treatment 24 h) 0.984; (time after treatment 30 h) 1.02.
The like results for `CC1(C)CC2C1CC[C@]1(CBr)CCC3C(CC(=O)O)C(=O)O[C@@]32C1` (stereo partly drawn) were, in that order, 1.04 and 0.929.
